Assay outcomes (PubChem)
HT1080-NT tox = qHTS for induction of synthetic lethality in tumor cells producing 2HG: qHTS for the HT-1080-NT fibrosarcoma cell line. 1.6% of 360,000 active. Potency, µM (doses to about 46.1 µM), inactives show at the highest dose activity, negative = less viability, most hits filed as cytotoxic. HT-1080-NT fibrosarcoma viability, CellTiter-Glo ATP luminescence, 48 h. AID 686970, 2013;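 also: NT is the 2HG producing partner of a matched IDH1 knockdown line; potency is read from the fitted curve at half-maximal effect; 0% = DMSO-treated cells and -100% = media-only wells without cells; nearly all actives have a fitted effect of over 55% in size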
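HT-1080-NT; 750 cells/well; 5% FBS RPMI; 48 h compound, 37 degrees C; CellTiter-Glo luminescence; curve fitting and curve-class assignment.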
IL1B secr inh = qHTS for Inhibitors of Inflammasome Signaling: IL-1-beta AlphaLISA Primary Screen; 4.7% of 360,000 active; THP-1 LPS/ATP IL-1B secretion, AlphaLISA, 16 h; hits give low values; AID 743279, 2014; activity change, % at 57.5 µM; in the data active = activity change below about -50%; inconclusive = mostly about -30% to -49%
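Secreted IL-1B measured by AlphaLISA bead assay after 16 h compound exposure of THP-1 cells; compounds (final up to 57.5 uM) added 1 h before LPS (250 ng/mL) and ATP (1.25 mM) stimulation; lower signal means less secretion.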
HT1080 IDH1KD tx = qHTS for induction of synthetic lethality in tumor cells producing 2HG: qHTS for the HT-1080-IDH1KD cell line. HT-1080 IDH1 knockdown viability, ATP luminescence, 48 h. Potency, µM (series often up to 46.1 µM), for inactives: top-dose activity, negative = toxicity, most hits filed as cytotoxic. 2% of 360,000 active. AID 686971, 2013;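 also: potency is read from the fitted curve at half-maximal effect; 0% = DMSO wells and -100% = cell-free medium wells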
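Knockdown cells (IDH1KD HT-1080) received compounds 2 h after plating at 750 cells/well and were kept 48 h at 37 °C in 5% FBS RPMI. A CellTiter-Glo luminescence read gave % activity for curve fitting.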
DT40 TDP1 no CPT = qHTS for Inhibitors of human tyrosyl-DNA phosphodiesterase 1 (TDP1): qHTS in cells in absence of CPT. DT40 Tdp1-/- hTDP1 cells, no CPT, ATP luminescence, 48 h. Potency, µM (highest dose often 46.2 µM), for the others: at the highest dose activity change, negative = growth inhibition, most hits filed as inhibitors. 15% of 420,000 active; also: potency is read from the fitted curve at half-maximal effect; nearly all actives have a fitted effect of over 55% in size
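No-CPT arm: Tdp1-/-;hTDP1 DT40 cells (400/well) plus compounds, incubated ≥48 hr at 37 °C. Readout CellTiter-Glo luminescence.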
DT40 TDP1 CPT = qHTS for Inhibitors of human tyrosyl-DNA phosphodiesterase 1 (TDP1): qHTS in cells in presence of CPT; chicken DT40 Tdp1-/-;hTDP1 cells + 20 nM CPT, ATP luminescence, 48 h; 12% of 420,000 active; Potency, µM (titrated, usually from 46.2 µM), inactives show top-dose activity change, negative = growth inhibition, hits mostly inhibitors; also: potency is read from the fitted curve at half-maximal effect; nearly all actives have a fitted effect of over 55% in size
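Chicken DT40 Tdp1-/- cells stably complemented with human TDP1 were seeded at 400 cells/well in medium containing 20 nM camptothecin, exposed to pin-transferred compounds, and grown at 37 °C for at least 48 hr. Viability was read as ATP luminescence.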
Numbers without * were called inactive; ? = inconclusive; nt = no result given; [ ] = dose if it differs, or a comment. An excerpt weighted towards active compounds, which were near 19% of everything screened. Unless noted, calls follow the shape of the dose curve; as a rule, active = well fitted curve in the direction sought with a large enough effect; inconclusive = small, poorly fitted or top-dose-only effect, or another doubt; inactive = no such curve, though single readings can be large; an effect the other way counts as inactive or inconclusive. Unless noted, % is scaled to controls: 0 for no effect and ±100 for the full control effect.

SMILES	HT1080-NT tox	IL1B secr inh	HT1080 IDH1KD tx	DT40 TDP1 no CPT	DT40 TDP1 CPT
COC(C[C@H]1O[C@H]1[C@@H](O)[C@H](C)OCc1ccccc1)OC	6%	3	14%	-4%	0%
COc1cc(/C=C/c2nc3ccccc3c(=O)[nH]2)ccc1O	-30%	?	?	16µM*	?
Cc1ccccc1/C=C(\C#N)c1nc(-c2ccc(Cl)cc2)cs1	nt	nt	nt	-17%	-5%
O=C(C1=C(O)C(=O)N(CC2CCCO2)C1c1cccc(O)c1)c1ccco1 (stereo not drawn)	16%	11	12%	3%	5%
c1ccc2c(c1)ccn2-n1ccc2ccccc21	nt	nt	nt	13µM*	-54%
O=C(Nc1ccc(Br)cc1)C1CCN(c2ncccn2)CC1	nt	nt	nt	?	-25%
Cc1ccc(CNC(=O)CSc2nc3n[nH]c(C)c3c(=N)n2-c2ccccc2Cl)cc1	nt	nt	nt	23µM*	18µM*
O=C1NC(=Nc2ccc(O)cc2)S/C1=C\C=C\c1ccco1	1.3µM*	98	1.5µM*	0.73µM*	0.82µM*
O=C(Nc1ccc(N2CCCC2)c(Cl)c1)c1ccc(Br)o1	?	-27	?	?	18µM*
Oc1ccc(NCc2cccc(OCc3ccc(F)cc3)c2)cc1	?	29	-20%	18µM*	23µM*
COCCNCc1ccc(Cl)cc1Cl	-1%	-16	5%	30%	-2%
Cc1ccc[n+](CC(=O)c2ccc(Br)cc2)c1	-11%	22	-1%	17%	-8%
c1ccc2c(c1)nc(N1CCCCCC1)c1ccccc12	0%	48	-15%	?	?
Cc1ccc(C2=NN(CCC#N)C(=O)CO2)cc1	23%	?	17%	27%	-28%
COC(=O)c1ccccc1C(=O)N1CCc2c(cnc(C)c2CNC(=O)c2ccccc2F)C1	nt	nt	nt	-6%	-5%[9.04 µM]
C=CCC[C@H](Cc1ccc(F)cc1)C(=O)OC[C@H](Cc1c[nH]c2ccccc12)NC(=O)[C@@H](CC=C)CC(=O)NCCO	-14%	-12	-7%	?	?
COc1ccc(CCNC(=O)CCc2c(C)nc3c4c(C)cc(C)nc4nn3c2C)cc1OC	nt	nt	nt	16µM*	?
Cn1c(=O)c2c(-c3ccccc3)n(C3CCCCC3)cc2n(C)c1=O	6%	-13	17%	9.2µM*	18µM*
COc1ccc(CNCc2cccc3ccccc23)cc1	-19%	-22	-19%	?	?
COc1cc(C(C)=O)ccc1OCC(=O)N1CCC(Cc2ccccc2)CC1	-15%	-10	-14%	?	?
CCN(CC)CCCNc1nc2cc(OC)c(OC)cc2c2nc(-c3ccccc3)nn12	18µM*	-88*	?	5.2µM*	21µM*
CCOc1ccc(C(=O)N2CCC(c3nc(-c4ccc(S(=O)(=O)N5CCCC5)cc4)no3)CC2)cc1	nt	nt	nt	23µM*	21µM*
O=C(NCCc1ccc(Cl)cc1)c1ccc(Cn2c(=O)c3cccn3c3cccnc32)cc1	nt	nt	nt	15µM*	?
CC(C)C(Cl)=NOC(=O)Nc1ccc(S(N)(=O)=O)cc1	-1%	-99*	?	2.6µM*	1.2µM*
CCN(c1ccccc1)S(=O)(=O)c1ccc2c(c1)N(C(C)=O)CCS2	-1%	90	6%	4%	-11%
SMILES	HT1080-NT tox	IL1B secr inh	HT1080 IDH1KD tx	DT40 TDP1 no CPT	DT40 TDP1 CPT
Cc1cccc(N2CCN(C(=O)[C@H](C)N3C(=O)C4CC=CCC4C3=O)CC2)c1C (stereo partly drawn)	1%	-15	-9%	26µM*	23µM*
CCc1ccc(N(C(=O)c2ccoc2C)C(C(=O)NC2CCCC2)c2ccc(OC)cc2)cc1 (stereo not drawn)	17%	?	0%	18µM*	23µM*
O=C(Nc1cc(Cl)ccc1N1CCCC1)C1=NN(c2ccccc2)C(=O)CC1	10%	31	12%	?	?
CCOc1ccc(-n2nc3ccc(NC(=O)COc4ccccc4C)cc3n2)cc1	nt	nt	nt	18µM*	?
CNCC(C)COc1ccccc1OCc1ccccc1 (stereo not drawn)	-12%	-7	-20%	?	?
CC(=O)Nc1ccc(N=Cc2c(O)c(C(=O)Nc3ccccc3)cc3ccccc23)cc1	-28%	57	?	16µM*	?
CCCCOC(=O)c1cccc(NC(=O)/C=C/c2ccccc2Cl)c1	nt	nt	nt	21µM*	?
CCOC(=O)c1cc(N2CCCCC2)nc2ccccc12	9%	5	4%	?	23µM*
C=C(C)COc1ccc2c(C)c(CC(=O)OC)c(=O)oc2c1C	-13%	-16	-20%	12µM*	18µM*
CC(=O)Nc1cnc(-c2cccc(C(=O)N(C)C)c2)cn1	13%	17	0%	2%	-4%
Cc1ccc(OCC(=O)Nc2ccc(C)c(S(=O)(=O)N3CCCCC3)c2)c([N+](=O)[O-])n1	-4%	-28	-10%	?	?
CCN(CC(=O)Nc1cccc(S(=O)(=O)N(C)c2ccccc2)c1)Cc1cccs1	-8%	-9	-3%	?	?
COc1cc(S(=O)(=O)N2CCN(Cc3ccc4c(c3)OCO4)CC2)c(C)cc1C	-22%	-20	-2%	?	15µM*
CC1CCCN(C(=O)CSc2nnc3ccccn23)C1 (stereo not drawn)	1%	0	1%	?	-9%
O=C(COC(=O)c1ccc2ncsc2c1)NC(=O)C1CCCCC1	nt	nt	nt	-13%	5%
CC(=O)Nc1cccc(C(=O)OC(C)C(=O)NCc2ccc3c(c2)OCO3)c1 (stereo not drawn)	1%	22	-15%	-1%	-3%
O=C(Oc1ccc(Cl)c2cccnc12)c1ccco1	?	64	?	?	?
